Measured values published in PubChem BioAssay AID504910 (Southern Research Specialized Biocontainment Screening …, 2011).
Measured potencies and affinities stand elsewhere. Active and inactive are the calls of the source. How the calls were made is not given here.

Assay: HepG2 cell cytotoxicity, cytotoxicity control, set 4 (AID 504910)
Settings: series mostly up to 50 µM; viability: at the top concentration

| SMILES | viability |
| --- | --- |
| Cn1c(SCC(=O)NC2CCCCC2)nc2ccccc2c1=O | 94% (inactive) |
| CCOC1OC(=O)C(Cl)=C1Nc1ccccc1C (stereo not given) | 96.8% (inactive) |
| O=C(CSc1nc2ccccc2c(=O)[nH]1)NC1CCCC1 | 98% (inactive) |
| O=c1[nH]c(SCc2ccccc2Cl)nc2c1CCCC2 | 92.6% (inactive) |
| COc1c(N2CCNC(C)C2)c(F)cc2c(=O)c(C(=O)O)cn(C3CC3)c12 (stereo not given) | 91.9% (inactive) |
| Cc1nc(SCC(=O)N(C)c2ccccc2)[nH]c(=O)c1C | 94% (inactive) |
| COC(=O)C(C)Oc1ccc(Cc2ncc(C(F)(F)F)cc2Cl)cc1 (stereo not given) | 89.4% (inactive) |
| Cc1[nH]c(=S)[nH]c(=O)c1C | 92.7% (inactive) |
| COc1cccc(NC(=O)CSc2nc3ccccc3c(=O)[nH]2)c1 | 96.4% (inactive) |
| O=C(CSc1nc2ccccc2c(=O)[nH]1)NCc1ccc(Cl)cc1 | 94.9% (inactive) |
| NNC(=O)c1ccncc1 | 92.1% (inactive) |
| CC1CCN(C(=O)C2CCN(c3nnc(-n4cccc4)s3)CC2)CC1 | 90.4% (inactive) |
| Cc1nc(SCc2ccccc2Cl)[nH]c(=O)c1C | 96.9% (inactive) |
| CN1CCC(NC(=O)CSc2nc3ccccc3c(=O)[nH]2)CC1 | 86.5% (inactive) |
| COc1ccc(NC(=O)CSc2nc3ccccc3c(=O)[nH]2)cc1 | 95.1% (inactive) |
| COC(=O)c1ccc(CNc2c(N3CCCC3)c(=O)c2=O)cc1 | 103% (inactive) |
| O=C(CSc1nccc(=O)[nH]1)NC1CCCCC1 | 102% (inactive) |
| CCCc1cc(C(N)=S)ccn1 | 88.6% (inactive) |
| Cc1cc(=O)[nH]c(=S)[nH]1 | 99.8% (inactive) |
| Cc1nc(SCC(N)=O)[nH]c(=O)c1C | 97.4% (inactive) |
| CCC(Sc1nc2ccccc2c(=O)[nH]1)C(=O)Nc1cccc(OC)c1 (stereo not given) | 98.7% (inactive) |
| Cc1cc(C)n2nc(N)c(N=Nc3ccccc3)c2n1 | 91.5% (inactive) |
| COc1cccc(NC(=O)CSc2nc3c(c(=O)[nH]2)CCC3)c1 | 91.2% (inactive) |
| Cc1ccc(NC(=O)CSc2nc3ccccc3c(=O)[nH]2)cc1Cl | 91.9% (inactive) |
| Nc1cc(=O)[nH]c(SCC(=O)NC2CCCCC2)n1 | 95.5% (inactive) |
| COC(=O)C(Nc1nc(SCC(=O)NC2CCCCC2)nc2ccccc12)c1ccccc1 (stereo not given) | 86.1% (inactive) |
| NC(=O)c1cnccn1 | 97.8% (inactive) |
| CC(Sc1nc2ccccc2c(=O)[nH]1)C(=O)NC1CCCCC1 (stereo not given) | 86.3% (inactive) |
| Cc1cc(Br)ccc1NC(=O)c1cnc(N2CCN(c3ccccn3)CC2)c2ccccc12 | 81.3% (inactive) |
| O=C(CSc1nc2c(c(=O)[nH]1)CCC2)NC1CCCCC1 | 101% (inactive) |
